One assay relates to ATS189. Description: qHTS profiling for inhibitors of Plasmodium falciparum proliferation (AID 504749). Also: nearly all actives have a fitted effect of over 60% in size. Also: potency is read from the fitted curve at half-maximal effect.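 As to activity, negative = inhibition: 0% = DMSO vehicle and full inhibition = artemisinin control.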 Conditions: P. falciparum in erythrocytes, SYBR Green DNA, 72 h; series mostly up to 28.7 µM. An outline of the steps:
(§1)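 In a 72 h erythrocytic culture (37 C, humidified, 5% CO2) at 2.5% hematocrit and 0.3% starting parasitemia, compounds were tested; SYBR Green I in detergent lysis buffer stained parasite DNA overnight.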

In another assay the test system is ATS95. Described as above. Conditions: P. falciparum in erythrocytes, SYBR Green DNA, 72 h; series mostly up to 28.7 µM. The procedure, abridged:
as §1

The test system of another assay is CP191. Described as above. As to conditions: P. falciparum in erythrocytes, SYBR Green DNA, 72 h; series mostly up to 28.7 µM. An outline of the steps: as §1
In the next assay the test system is CP237. The assay is described as above. As to conditions: P. falciparum in erythrocytes, SYBR Green DNA, 72 h; series mostly up to 28.7 µM. An outline of the steps:
as §1

The test system of a further assay is CP291. The description is as above. As to conditions: P. falciparum in erythrocytes, SYBR Green DNA, 72 h; series mostly up to 28.7 µM. The procedure, abridged:
as §1

Another assay has as its system DIV14. The assay is described as above. Conditions: P. falciparum in erythrocytes, SYBR Green DNA, 72 h; series mostly up to 28.7 µM. The procedure, abridged: as §1
The subject of the next assay is DIV17. The description is as above. As to conditions: P. falciparum in erythrocytes, SYBR Green DNA, 72 h; series mostly up to 28.7 µM. The procedure, abridged:
as §1

The next assay has as its system Dd2. The description is as above. As to conditions: P. falciparum in erythrocytes, SYBR Green DNA, 72 h; series mostly up to 28.7 µM. The procedure, abridged: as §1
A further assay relates to FAB9. The assay is described as above. Conditions: P. falciparum in erythrocytes, SYBR Green DNA, 72 h; series mostly up to 28.7 µM. An outline of the steps: as §1
For the next assay, the system named is GB4. The description is as above. Conditions: P. falciparum in erythrocytes, SYBR Green DNA, 72 h; series mostly up to 28.7 µM. An outline of the steps: as §1
A further assay relates to ICS. The assay is described as above. Conditions: P. falciparum in erythrocytes, SYBR Green DNA, 72 h; series mostly up to 28.7 µM. The procedure, abridged:
as §1

The next assay deals with P93_24. The description is as above. As to conditions: P. falciparum in erythrocytes, SYBR Green DNA, 72 h; series mostly up to 28.7 µM. The procedure, abridged:
as §1

In the next assay the test system is SC27B. The description is as above. As to conditions: P. falciparum in erythrocytes, SYBR Green DNA, 72 h; series mostly up to 28.7 µM. The procedure, abridged:
as §1

The next assay deals with TAB165. The description is as above. As to conditions: P. falciparum in erythrocytes, SYBR Green DNA, 72 h; series mostly up to 28.7 µM. The procedure, abridged: as §1
In assay [1] the target is Cytochrome P450 1A2 (Homo sapiens) (UniProt P05177). In words: p450-cyp1a2 (AID 410; calls by dose curve; also: potency is read from the fitted curve at half-maximal effect). As to conditions: recombinant CYP1A2, luciferin-ME demethylation, luminescence; series mostly up to 57 µM. The procedure, abridged:
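Read-out is luminescence from luciferin produced by CYP1A2 demethylation of Luciferin-ME (100uM, at Km). Detection reagent stopped the 60 min NADPH-dependent reaction; signals were normalized to 57 uM furafylline.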

Assay [2] in a line: Stat Signaling Pathway (AID 446; active = well fitted curve in either direction with a large enough effect, not every such curve was filed as active;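 also: ME-180 cervical cancer cells given 40 pM IL-6 alongside compound; SIE-controlled beta-lactamase reporter measured as 460/530 nm FRET emission ratio; % is scaled to controls: 0 for no effect and ±100 for the full control effect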). As to conditions: ME-180 (cervical carcinoma) SIE beta-lactamase reporter, IL-6 stimulated, 5 h. The procedure, abridged:
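Emission at 460 and 530 nm (excitation 405 nm) reports SIE-controlled beta-lactamase in ME-180 cells. Cells received compound with 40 pM IL-6 for 5 hrs at 37 C; data scaled between 300 pM IL-6 and 125 nM JAK-inhibitor controls.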

Assay [3] has as its target 3',5'-cyclic-AMP phosphodiesterase 4B (Homo sapiens) (UniProt Q07343). Description: qHTS Assay for Inhibitors of PDE-IV (AID 607; active = well fitted activation curve with a large enough effect in the main read-out, with a control signal flat, not every such curve was filed as active; also: % of control where 0% means no effect). Conditions: HEK293 ACTOne CNG channel cells, membrane potential fluorescence; series mostly up to 22.9 µM. The procedure, abridged:
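The readout is membrane depolarisation from a cAMP-sensing CNG channel, detected with a potential dye at ex 535/em 590. Cells were HEK293-derived (endogenous PDE-IV) at 1000 cells/well, titrated up to 22.9 uM final.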
A general note: qHTS replaces the single test concentration by a dilution series.

The nature of assay [4]: qHTS Assay for Identification of Small Molecule Agonists for Thrombopoietin (TPO) Signaling Pathway (AID 917). Also: % is scaled to controls: 0 for no effect and ±100 for the full control effect. As to conditions: TPO signaling pathway reporter cells, agonist qHTS, stimulated with TPO at its EC50; series mostly up to 38.5 µM. The procedure, abridged:
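Human TPO receptor–transfected Ba/F3 cells (murine, IL-3-dependent) in IL-3-deficient medium; compounds plus TPO at EC50, 26 pM final; 24 hrs, 37 C; GpIIb-luciferase luminescence after 10 min RT detection.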

Assay [5] concerns the target Muscarinic acetylcholine receptor M1 (Rattus norvegicus) (UniProt P08482). Description: qHTS Assay for Antagonists of Acetylcholine Muscarinic M1 Receptor: Measurement of IP-One Response (AID 944). Also: nearly all actives have a fitted effect of over 75% in size. As to conditions: CHO-M1 cells, IP-One HTRF, antagonist mode; series mostly up to 46.1 µM. An outline of the steps: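 Antagonism was measured as loss of carbachol-driven (EC80) IP1 accumulation in CHO cells carrying rat M1, using a homogeneous IP-One TR-FRET kit read at 620 and 665 nm.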

In assay [6] the target is Pyruvate kinase (Leishmania mexicana) (UniProt Q27686). Description: qHTS Validation Assay for Inhibitors of Leishmania Mexicana Pyruvate Kinase (AID 945).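 Also: 0% = DMSO only neutral control wells.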 Conditions: purified L. mexicana pyruvate kinase, enzyme activity, E451W mutant enzyme; series mostly up to 57.5 µM. An outline of the steps:
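Mutant LmPYK (E451W), 0.2 nM, plus 0.5 mM PEP and 0.1 mM ADP in 50 mM imidazole pH 7.2 containing 0.01% Tween 20 and 0.05% BSA. Incubated 1 h at room temperature; luminescence via PKLight, normalized to DMSO.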

A number with no mark means an inactive call. Results filed as inconclusive are left out. The source made the active and inactive calls. Unless noted, calls follow the shape of the dose curve; as a rule, active = well fitted curve in the direction sought with a large enough effect; inconclusive = small, poorly fitted or top-dose-only effect, or another doubt; inactive = no such curve, though single readings can be large; an effect the other way counts as inactive or inconclusive.

Sequence of 3',5'-cyclic-AMP phosphodiesterase 4B (Homo sapiens) (Q07343 whole entry, looked up): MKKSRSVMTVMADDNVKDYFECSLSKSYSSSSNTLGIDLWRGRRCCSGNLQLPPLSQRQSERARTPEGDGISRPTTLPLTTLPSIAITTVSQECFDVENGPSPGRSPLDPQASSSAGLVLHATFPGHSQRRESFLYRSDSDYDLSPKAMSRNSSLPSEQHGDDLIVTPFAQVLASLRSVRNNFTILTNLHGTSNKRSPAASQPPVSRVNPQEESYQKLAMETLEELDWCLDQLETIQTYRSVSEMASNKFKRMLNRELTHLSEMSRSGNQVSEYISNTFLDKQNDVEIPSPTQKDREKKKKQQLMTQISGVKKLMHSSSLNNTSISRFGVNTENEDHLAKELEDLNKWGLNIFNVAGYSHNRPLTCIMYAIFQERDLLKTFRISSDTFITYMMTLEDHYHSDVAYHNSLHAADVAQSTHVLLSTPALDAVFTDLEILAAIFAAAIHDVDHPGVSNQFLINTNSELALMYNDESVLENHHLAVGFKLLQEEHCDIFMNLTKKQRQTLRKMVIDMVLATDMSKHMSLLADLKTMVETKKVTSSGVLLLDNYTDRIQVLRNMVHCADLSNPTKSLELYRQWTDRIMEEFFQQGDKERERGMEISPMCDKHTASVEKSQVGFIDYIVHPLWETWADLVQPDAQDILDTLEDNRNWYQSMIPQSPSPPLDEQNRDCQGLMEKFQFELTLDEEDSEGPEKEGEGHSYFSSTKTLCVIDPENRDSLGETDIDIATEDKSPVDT
Sequence of Pyruvate kinase (Leishmania mexicana) (Q27686 2-499 E452W): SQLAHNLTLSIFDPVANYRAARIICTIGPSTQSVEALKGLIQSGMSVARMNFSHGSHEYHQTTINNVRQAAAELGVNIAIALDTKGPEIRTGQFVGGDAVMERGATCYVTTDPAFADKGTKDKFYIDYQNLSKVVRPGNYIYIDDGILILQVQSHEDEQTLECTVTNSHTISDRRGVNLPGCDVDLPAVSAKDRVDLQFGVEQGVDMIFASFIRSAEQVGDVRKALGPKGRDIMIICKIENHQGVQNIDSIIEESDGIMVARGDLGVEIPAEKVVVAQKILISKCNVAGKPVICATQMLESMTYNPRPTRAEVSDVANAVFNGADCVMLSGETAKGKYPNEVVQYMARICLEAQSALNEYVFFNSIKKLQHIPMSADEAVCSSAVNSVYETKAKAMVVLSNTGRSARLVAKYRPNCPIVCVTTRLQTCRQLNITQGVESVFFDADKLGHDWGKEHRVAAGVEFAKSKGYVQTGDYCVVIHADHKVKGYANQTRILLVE
Sequence of Muscarinic acetylcholine receptor M1 (Rattus norvegicus) (P08482 whole entry, looked up): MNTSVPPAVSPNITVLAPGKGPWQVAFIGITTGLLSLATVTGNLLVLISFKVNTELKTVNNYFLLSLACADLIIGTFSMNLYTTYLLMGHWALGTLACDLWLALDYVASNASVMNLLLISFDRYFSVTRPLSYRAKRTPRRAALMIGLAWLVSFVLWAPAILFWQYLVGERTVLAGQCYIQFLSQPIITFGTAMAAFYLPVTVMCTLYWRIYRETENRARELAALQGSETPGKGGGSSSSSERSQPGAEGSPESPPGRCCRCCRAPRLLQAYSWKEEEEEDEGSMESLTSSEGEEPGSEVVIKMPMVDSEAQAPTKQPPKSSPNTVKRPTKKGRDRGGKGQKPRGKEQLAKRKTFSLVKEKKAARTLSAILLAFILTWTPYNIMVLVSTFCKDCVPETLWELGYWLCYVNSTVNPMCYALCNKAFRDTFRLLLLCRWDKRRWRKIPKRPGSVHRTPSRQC
Sequence of Cytochrome P450 1A2 (Homo sapiens) (P05177 whole entry, looked up): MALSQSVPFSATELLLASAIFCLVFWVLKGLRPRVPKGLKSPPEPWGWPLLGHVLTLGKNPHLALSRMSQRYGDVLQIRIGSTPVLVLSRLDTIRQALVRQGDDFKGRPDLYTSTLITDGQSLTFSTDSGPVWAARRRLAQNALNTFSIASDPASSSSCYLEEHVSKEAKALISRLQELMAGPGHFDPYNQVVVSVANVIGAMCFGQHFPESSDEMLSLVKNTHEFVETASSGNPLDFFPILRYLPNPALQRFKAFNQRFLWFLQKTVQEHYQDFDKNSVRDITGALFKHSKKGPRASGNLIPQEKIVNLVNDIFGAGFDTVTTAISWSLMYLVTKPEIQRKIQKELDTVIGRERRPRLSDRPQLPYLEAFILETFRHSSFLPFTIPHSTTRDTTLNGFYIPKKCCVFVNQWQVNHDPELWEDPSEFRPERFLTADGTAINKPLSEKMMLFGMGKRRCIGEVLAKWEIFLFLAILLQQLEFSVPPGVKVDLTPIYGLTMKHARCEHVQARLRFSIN

With `O=C(CC1NCCC[C@H]1O)Cn1cnc2cc(Br)c(Cl)cc2c1=O` (stereo not given in full), the Potency with ATS189 is 4.47 µM (active); in the assay with ATS95, 2 µM (active); with CP191, 2.82 µM (active); with CP237, 3.55 µM (active); in the assay on CP291, 2.69 µM (active); in the assay on DIV14 it was 3.01 µM (active). Besides, the Potency was 3.38 µM (active) in the assay on DIV17; 0.708 µM (active) in the assay with Dd2; 1 µM (active) in the assay on FAB9; 1.9 µM (active) with GB4; 1.12 µM (active) in the assay on ICS; 1.41 µM (active) with P93_24. The values for the Potency in the assay on SC27B and in the assay with TAB165 were 11.2 µM (active) and 1 µM (active), respectively.

With `Clc1ccccc1CNCC1CCC(CNCc2ccccc2Cl)CC1` (stereo not given), the Potency entry in assay [1] is “inactive”.

As to `CC(C)=CCC/C(C)=C/CC/C(C)=C/CSc1ccccc1C(=O)O`, in [2] (at 38 µM (top of the series)), the activity, negative = inhibition was 1.75%. The Potency entry in assay [3], in [4], in [5] and in assay [6] was “inactive” in each case.

`CN1CCN(CCC=C2c3ccccc3Sc3ccc(S(=O)(=O)N(C)C)cc32)CC1`: the Potency entry (in [4]; in [5]; in [6]; with FAB9) was “inactive” throughout. The Potency in the assay with ATS189 is 8.91 µM (active); in the assay on ATS95 it was 11.2 µM (active); in the assay on CP191, 12.6 µM (active); with CP237 it was 11.2 µM (active); in the assay with CP291, 15.1 µM (active); in the assay with DIV14, 8.49 µM (active). For the same molecule, the Potency with DIV17 is 9.53 µM (active); with Dd2 it was 12.6 µM (active); in the assay on GB4 it was 13.5 µM (active); in the assay with ICS, 7.94 µM (active); with P93_24, 12.6 µM (active); with SC27B it was 11.2 µM (active). For the same molecule, in the assay on TAB165, the Potency was 8.91 µM (active).

Turning to `CCOC(=O)CCC(=O)O[C@H]1[C@H](O[C@@H]2[C@@H](C)[C@H](O[C@H]3C[C@@](C)(OC)[C@@H](O)[C@H](C)O3)[C@@H](C)C(=O)O[C@H](CC)[C@@](C)(O)[C@H](O)[C@@H](C)C(=O)[C@H](C)C[C@@]2(C)O)O[C@H](C)C[C@@H]1N(C)C`, the activity, negative = inhibition in assay [2] (at 17.2 µM (top of the series)) is 1.81%.

Take `COc1cc(/C=C(\C#N)C(N)=O)cc(CSc2nc3ccccc3s2)c1O`: in assay [1], the Potency was 1.26 µM (active). Moreover, in assay [3], the Potency entry was “inactive”.

For the origin of these results see PubChem BioAssay (NCATS).
